# Test results reported in ChEMBL document CHEMBL1961873, “Compounds: GSK PKIS; Assays: Nanosyn kinase panel” (2012).
# Assays:
# [1] = target: Protein kinase C gamma type (Homo sapiens) (UniProt P05129); conditions: at 1 µM;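 note: each value is an averaged percent inhibition of the enzyme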
# [2] = target: T1, Protein kinase C iota type (Homo sapiens) (UniProt P41743); conditions: at 0.1 µM
# T1 sequence (whole entry): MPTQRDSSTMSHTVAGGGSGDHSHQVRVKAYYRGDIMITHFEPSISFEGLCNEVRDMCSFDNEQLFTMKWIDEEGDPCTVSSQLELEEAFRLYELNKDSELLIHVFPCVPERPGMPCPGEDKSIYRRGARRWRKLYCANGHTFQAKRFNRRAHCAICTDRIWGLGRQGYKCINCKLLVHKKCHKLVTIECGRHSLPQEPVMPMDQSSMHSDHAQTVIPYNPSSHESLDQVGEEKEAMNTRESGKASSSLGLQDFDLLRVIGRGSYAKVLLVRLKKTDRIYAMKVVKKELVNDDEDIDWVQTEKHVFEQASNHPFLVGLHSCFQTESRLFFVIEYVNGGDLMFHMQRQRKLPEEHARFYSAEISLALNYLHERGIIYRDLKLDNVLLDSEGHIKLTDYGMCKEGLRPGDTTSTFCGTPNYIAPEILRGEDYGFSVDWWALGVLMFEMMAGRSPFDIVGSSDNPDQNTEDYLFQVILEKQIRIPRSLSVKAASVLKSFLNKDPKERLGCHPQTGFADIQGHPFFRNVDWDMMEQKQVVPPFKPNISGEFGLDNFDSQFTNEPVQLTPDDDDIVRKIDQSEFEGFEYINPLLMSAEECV
# [3] = target: T1, Protein kinase C iota type (Homo sapiens); conditions: at 1 µM
# [4] = target: Protein kinase C theta type (Homo sapiens) (UniProt Q04759); conditions: at 0.1 µM
# Chain of Protein kinase C theta type (Homo sapiens) (Q04759 whole entry, looked up): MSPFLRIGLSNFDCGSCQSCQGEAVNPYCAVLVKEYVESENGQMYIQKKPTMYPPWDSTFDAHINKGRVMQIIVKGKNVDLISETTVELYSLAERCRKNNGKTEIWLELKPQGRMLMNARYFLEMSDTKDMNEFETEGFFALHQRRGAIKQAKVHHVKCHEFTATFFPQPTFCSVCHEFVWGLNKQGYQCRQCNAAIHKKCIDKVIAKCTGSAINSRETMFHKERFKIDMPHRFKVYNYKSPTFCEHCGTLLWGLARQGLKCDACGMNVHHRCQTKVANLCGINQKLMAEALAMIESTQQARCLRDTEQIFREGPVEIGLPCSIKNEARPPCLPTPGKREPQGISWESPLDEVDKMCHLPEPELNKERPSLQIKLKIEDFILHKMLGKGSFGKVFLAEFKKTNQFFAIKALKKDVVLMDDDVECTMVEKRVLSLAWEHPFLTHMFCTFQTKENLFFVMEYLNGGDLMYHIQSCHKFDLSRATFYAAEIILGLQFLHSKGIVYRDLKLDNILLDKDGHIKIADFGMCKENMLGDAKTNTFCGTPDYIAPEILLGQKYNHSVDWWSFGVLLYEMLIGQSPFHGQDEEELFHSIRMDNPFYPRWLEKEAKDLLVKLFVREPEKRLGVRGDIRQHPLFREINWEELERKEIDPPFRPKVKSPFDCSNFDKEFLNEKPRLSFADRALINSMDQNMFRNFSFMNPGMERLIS
# [5] = target: Protein kinase C theta type (Homo sapiens) (UniProt Q04759); conditions: at 1 µM
# [6] = target: Protein kinase C beta type (Homo sapiens) (UniProt P05771); conditions: at 0.1 µM
# Chain of Protein kinase C beta type (Homo sapiens) (P05771 2-671 limits assumed): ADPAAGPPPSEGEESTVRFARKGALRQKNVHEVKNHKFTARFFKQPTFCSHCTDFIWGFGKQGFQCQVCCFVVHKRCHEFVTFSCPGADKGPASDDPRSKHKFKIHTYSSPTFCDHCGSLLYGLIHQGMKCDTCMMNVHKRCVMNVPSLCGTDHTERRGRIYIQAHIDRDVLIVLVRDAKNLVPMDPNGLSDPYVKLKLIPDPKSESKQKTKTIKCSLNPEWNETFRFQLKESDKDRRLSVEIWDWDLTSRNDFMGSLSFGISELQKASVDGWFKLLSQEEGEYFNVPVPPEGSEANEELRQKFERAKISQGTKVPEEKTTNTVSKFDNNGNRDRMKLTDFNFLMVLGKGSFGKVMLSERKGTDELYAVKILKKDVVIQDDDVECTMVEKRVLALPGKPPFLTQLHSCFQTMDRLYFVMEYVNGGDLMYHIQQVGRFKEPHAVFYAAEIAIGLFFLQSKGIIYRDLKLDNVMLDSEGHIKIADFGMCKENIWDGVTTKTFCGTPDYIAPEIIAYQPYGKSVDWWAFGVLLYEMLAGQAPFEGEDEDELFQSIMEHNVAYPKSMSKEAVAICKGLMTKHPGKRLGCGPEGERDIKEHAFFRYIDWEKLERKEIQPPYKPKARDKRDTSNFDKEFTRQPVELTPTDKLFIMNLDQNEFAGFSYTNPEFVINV
# [7] = target: Protein kinase C beta type (Homo sapiens) (UniProt P05771); conditions: at 1 µM
# [8] = target: T2, Serine/threonine-protein kinase D1 (Homo sapiens) (UniProt Q15139); conditions: at 0.1 µM
# T2 sequence (whole entry): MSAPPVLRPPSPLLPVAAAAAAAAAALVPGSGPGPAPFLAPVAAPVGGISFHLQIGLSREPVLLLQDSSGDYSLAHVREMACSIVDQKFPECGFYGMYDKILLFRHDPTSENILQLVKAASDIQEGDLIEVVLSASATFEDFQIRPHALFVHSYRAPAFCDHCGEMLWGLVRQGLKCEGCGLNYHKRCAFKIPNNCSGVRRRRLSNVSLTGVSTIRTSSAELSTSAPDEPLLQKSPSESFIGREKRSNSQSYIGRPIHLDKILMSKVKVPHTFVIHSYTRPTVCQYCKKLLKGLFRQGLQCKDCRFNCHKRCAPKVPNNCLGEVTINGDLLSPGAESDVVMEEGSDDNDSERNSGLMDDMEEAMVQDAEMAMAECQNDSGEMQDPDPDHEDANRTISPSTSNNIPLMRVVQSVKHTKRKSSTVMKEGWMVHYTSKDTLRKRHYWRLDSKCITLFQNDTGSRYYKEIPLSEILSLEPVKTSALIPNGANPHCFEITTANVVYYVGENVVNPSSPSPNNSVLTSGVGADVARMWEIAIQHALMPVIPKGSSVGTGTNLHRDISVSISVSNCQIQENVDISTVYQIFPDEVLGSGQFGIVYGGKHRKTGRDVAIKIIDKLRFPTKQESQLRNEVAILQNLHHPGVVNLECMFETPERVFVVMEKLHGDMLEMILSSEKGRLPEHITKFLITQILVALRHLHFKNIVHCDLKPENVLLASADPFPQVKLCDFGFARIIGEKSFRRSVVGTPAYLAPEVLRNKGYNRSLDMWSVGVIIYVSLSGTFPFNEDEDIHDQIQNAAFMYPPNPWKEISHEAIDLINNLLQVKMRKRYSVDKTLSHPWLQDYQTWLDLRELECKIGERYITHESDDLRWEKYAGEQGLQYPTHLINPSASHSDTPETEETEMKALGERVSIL
# [9] = target: T2, Serine/threonine-protein kinase D1 (Homo sapiens); conditions: at 1 µM
# [10] = target: T3, Serine/threonine-protein kinase D2 (Homo sapiens) (UniProt Q9BZL6); conditions: at 0.1 µM;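 note: reported percent inhibition values are means, part of the GSK PKIS kinase panel screen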
# T3 sequence (whole entry): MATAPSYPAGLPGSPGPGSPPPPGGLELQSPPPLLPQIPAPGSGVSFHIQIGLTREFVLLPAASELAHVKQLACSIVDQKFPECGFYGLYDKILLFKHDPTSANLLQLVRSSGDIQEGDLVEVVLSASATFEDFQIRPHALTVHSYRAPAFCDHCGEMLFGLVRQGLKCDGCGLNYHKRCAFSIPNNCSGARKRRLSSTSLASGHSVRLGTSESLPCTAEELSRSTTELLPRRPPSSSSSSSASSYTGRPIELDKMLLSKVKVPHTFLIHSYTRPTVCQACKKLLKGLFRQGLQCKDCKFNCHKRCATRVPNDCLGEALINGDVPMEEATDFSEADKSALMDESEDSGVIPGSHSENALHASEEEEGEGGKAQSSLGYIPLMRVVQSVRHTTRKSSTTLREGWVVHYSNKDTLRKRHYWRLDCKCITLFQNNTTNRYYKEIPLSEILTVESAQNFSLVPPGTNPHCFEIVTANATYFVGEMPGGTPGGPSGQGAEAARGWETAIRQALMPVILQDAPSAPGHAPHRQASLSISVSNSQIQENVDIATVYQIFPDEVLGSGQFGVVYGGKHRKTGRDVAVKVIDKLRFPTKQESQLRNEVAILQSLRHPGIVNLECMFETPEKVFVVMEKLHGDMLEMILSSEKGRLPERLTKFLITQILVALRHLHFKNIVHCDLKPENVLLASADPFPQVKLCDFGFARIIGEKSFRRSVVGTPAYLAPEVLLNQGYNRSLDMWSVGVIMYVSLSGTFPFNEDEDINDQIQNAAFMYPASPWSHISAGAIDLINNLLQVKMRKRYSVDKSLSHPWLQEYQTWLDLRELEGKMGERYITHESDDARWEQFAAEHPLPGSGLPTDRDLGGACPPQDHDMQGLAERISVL
SMILES,inhibition [1] [%],inhibition [2] [%],inhibition [3] [%],inhibition [4] [%],inhibition [5] [%],inhibition [6] [%],inhibition [7] [%],inhibition [8] [%],inhibition [9] [%],inhibition [10] [%]
Fc1ccc(-c2cc(-c3c[nH]nc3-c3ccccn3)ccn2)cc1,1.87,2.53,0.58,3.15,5.06,1.48,1.07,4.79,26.9,6.43
CC(=O)Nc1cccc(C#Cc2cncnc2Nc2ccc(OCc3cccc(F)c3)c(Cl)c2)c1,3.97,0.27,2.04,0.62,-0.6,1.6,0.79,1.8,2.69,1.88
O=C(Nc1n[nH]c2cc(-c3ccc(F)cc3)ccc12)C1CC1,5.71,2.42,3.67,3,5.04,2.1,4.04,3.02,5.62,2.7
COC(=O)Nc1nc2ccc(S(=O)(=O)c3ccc(NC(=O)Nc4cc(C(F)(F)F)ccc4F)cc3)cc2[nH]1,1.8,0.65,1.49,0.7,-0.17,0.33,0.07,2.33,5.18,2.66
CCOc1ccc2c(-c3ccnc(Nc4cccc(C(F)(F)F)c4)n3)cnn2n1,2.94,1.45,0.72,0.84,0.7,0.45,0.29,3.34,3.21,3.62
CC(=O)NCc1cccc(C#Cc2cncnc2Nc2ccc(OCc3cccc(F)c3)c(Cl)c2)c1,1.3,0.84,0.45,0.15,-0.29,0.7,0.37,3.28,2.11,0.45
COc1ccc(-c2cc(-c3c[nH]nc3-c3ccccn3)ccn2)cc1,1.71,1.68,0.87,2.82,5.05,0.62,1.96,8.14,37.8,9.14
CCCN1CCC(c2ccc(Nc3nc(Nc4cc(F)ccc4C(N)=O)c4cc[nH]c4n3)c(OC)c2)CC1,29.8,0.78,1.12,2.2,8.87,1.54,6.05,21.5,73.8,18
CCCN(CCS(C)(=O)=O)Cc1ccc(-c2ccc3ncnc(Nc4ccc(OCc5cccc(F)c5)c(Cl)c4)c3c2)o1,2.5,1.67,-0.59,0.4,0.62,1.13,2.02,1.1,2.52,0.95
COc1ccc(-c2oc3ncnc(N)c3c2-c2ccc(NC(=O)Nc3cc(C(F)(F)F)ccc3F)cc2)cc1,6.08,3.51,0.63,3.51,5.06,1.71,4.49,2.73,3.09,3.37
COc1cc(/C=N/Nc2ncnc3[nH]ncc23)ccc1O,8.27,2.83,2.53,2.3,4.29,0.58,4.16,2.99,4.19,2.81
CC(C)(CO)CNC(=O)c1ccc2c(c1)/C(=N/Nc1ccc(S(N)(=O)=O)cc1)C(=O)N2,3.43,-0.53,-0.82,0.56,0.9,0.36,1.12,0.49,13.9,0.9
Clc1ccc(-c2nn3ncccc3c2-c2ccnc(Nc3ccccc3)n2)cc1,-1.39,0.23,0.46,0.91,-0.72,-0.06,3.99,1.65,2.76,1.23
COC(=O)Nc1nc2ccc(Oc3ccc(NC(=O)Nc4cccc(Cl)c4)cc3)cc2[nH]1,-1.47,0.42,0.23,0.36,0.17,0.5,0.57,2.7,3.03,1.6
c1cc(-c2cnn3nc(N4CCOCC4)ccc23)nc(NC2CC2)n1,1.85,1.79,3.89,1.39,1.61,0.87,1.89,3.97,39.6,6.38
COc1cccc(-n2ncc3c(N/N=C/c4ccc(F)cc4)ncnc32)c1,2.6,1.87,1.45,2.53,4.19,2.56,0.22,3.64,4.89,3.35
NS(=O)(=O)c1ccc(N/N=C2\C(=O)Nc3ccc4ncccc4c32)cc1,11.8,-0.86,1.52,2.1,11.8,1.28,3.78,12.6,62.2,9.02
O=S(=O)(CCNCc1ccc(-c2ccc3ncnc(Nc4ccc(OCc5cccc(F)c5)c(Cl)c4)c3c2)o1)c1ccccc1,6.38,4.15,4.31,2.33,2.85,2.03,2.6,5.17,7.32,5.52
CCc1nn2ncccc2c1-c1ccnc(NC2CC2)n1,4.3,0.47,0.64,0.97,1.63,1.1,3.32,2.35,4.56,2.36
